# Sampled rows, rich in hits. Any-hit rate of the full collection: about 3.9%.
# GALK inh: blocks human galactokinase activity | P51570 | Purified GALK, Kinase-Glo residual ATP luminescence | Potency, µM (top dose mostly 57.5 µM), for inactives: at the highest dose activity change, negative = inhibition, actives largely listed as inhibitors | 0.007% of 270,000 active | AID 1868; note: potency is the fitted concentration of half-maximal effect; % is set by controls: 0 for no effect and ±100 for the full control effect
#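 Quantitative HTS: GALK 5 nM, ATP 35 uM, galactose 100 uM, 1 h room temperature, then luciferase-based ATP detection.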
# D1 ag: activates the human D1 dopamine receptor | AID 504660 | activation, % at 2 µM | 1% of 360,000 active | HEK293 T-REx D1 cells, calcium flux, agonist mode; in the data active = activation above about 30%; note: 0% is about no effect
#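 Agonism was scored from calcium flux recorded over 180 s (1 read/s) after pintool compound addition, following a 10-cycle baseline. Cells were inducible force-coupled HEK293 TREx D1, plated overnight at 30 C and loaded with no-wash calcium dye.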
# D1 potentiator: human D1 dopamine receptor positive modulation; potentiation, % at 10 µM; P21728; 0.036% of 360,000 active; HEK293 TREx D1 cells, calcium flux, dopamine EC20 potentiation; in the data active = potentiation above about 30%; note: 0% is about no effect
# D1 antagonist: antagonists of human D1 dopamine receptor; HEK293 TREx D1 cells, calcium flux, dopamine EC80; stronger effect = lower value; activity change, negative = inhibition, % at 10 µM; 3.2% of 360,000 active; AID 504652; in the data active = activity change below about -30%; note: % is set by controls: 0 for no effect and ±100 for the full control effect
#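 Using tetracycline-induced force-coupled D1 Hek293 cells and a calcium dye, signals were followed for 180 s after compound, then for 180 s after EC80 dopamine, to detect inhibitors.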
# Eya2 inh: blocks the phosphatase activity of human Eya2; Potency, µM (titrated, usually from 76.9 µM), without a hit: top-dose activity, negative = inhibition, most hits filed as inhibitors; AID 488837; recombinant Eya2, OMFP fluorescence dephosphorylation (OMFP is methylfluorescein phosphate); 0.006% of 330,000 active; note: potency is the fitted concentration of half-maximal effect; % is set by controls: 0 for no effect and ±100 for the full control effect
# Target sequence (O00167 whole entry, looked up): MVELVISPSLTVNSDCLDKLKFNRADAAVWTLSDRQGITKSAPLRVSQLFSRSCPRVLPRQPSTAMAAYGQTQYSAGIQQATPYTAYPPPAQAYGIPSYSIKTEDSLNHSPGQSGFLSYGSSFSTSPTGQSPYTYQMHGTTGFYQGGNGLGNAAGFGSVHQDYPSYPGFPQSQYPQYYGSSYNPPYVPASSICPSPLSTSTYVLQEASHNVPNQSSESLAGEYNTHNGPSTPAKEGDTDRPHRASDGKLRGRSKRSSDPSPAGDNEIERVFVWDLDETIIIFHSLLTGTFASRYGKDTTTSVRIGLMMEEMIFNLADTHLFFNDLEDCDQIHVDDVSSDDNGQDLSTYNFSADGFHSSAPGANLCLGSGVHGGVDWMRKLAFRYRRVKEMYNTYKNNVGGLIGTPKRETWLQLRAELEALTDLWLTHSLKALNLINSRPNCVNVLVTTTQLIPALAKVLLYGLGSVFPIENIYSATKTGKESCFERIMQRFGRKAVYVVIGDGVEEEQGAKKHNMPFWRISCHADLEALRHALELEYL
#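 Eya2 protein (added as 0.2 uM solution) was preincubated with compound for 10 min at ambient temperature in 50 mM HEPES pH 7.5, 50 mM NaCl, 5 uM MgCl2, 0.05% BSA, 1 mM DTT. OMFP (added at 50 uM) then reacted 10 min; fluorescence read at 485/525 nm.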
# USP2a block: blocks human ubiquitin-specific protease USP2a. O75604. 0.01% of 330,000 active. Potency, µM (series often up to 38.3 µM), for the others: at the top dose activity change, negative = inhibition, actives largely listed as inhibitors. USP2 core, Ub-CHOP2 coupled fluorogenic reporter, 485/531;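 note: potency is the fitted concentration of half-maximal effect; plate controls were DMSO wells for no effect and full inhibition by NEM control for full effect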
#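 USP2 core (10nM final) preincubated 30min RT with compound in 20mM Tris-HCl pH 8.0, 2mM CaCl2, 2mM beta-mercaptoethanol, 0.05% CHAPS; 25nM Ub-CHOP2 plus 25nM reporter substrate added, fluorescence (Ex485/Em531) read after 60min.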
# Numbers without * were called inactive; nt = no result shown; [ ] = remark or other dose. Unless noted, calls come from the whole dose curve; as a rule, active = well fitted inhibition curve with a large enough effect; inconclusive = small, poorly fitted or top-dose-only effect, or effect the other way; inactive = flat fitted curve, though single readings scatter.
SMILES,GALK inh,D1 ag,D1 potentiator,D1 antagonist,Eya2 inh,USP2a block
O=c1oc2ccccc2c(Nc2ccc(Cl)cc2)c1[N+](=O)[O-],nt,32.6*,-11.3,-4.5,-10.5%,1.3%
Cc1cc(C)cc(OCC(=O)Nc2ccc(-c3nc4ccccc4o3)cc2)c1,nt,9.0,-3.1,-32.2*,nt,nt
COc1ccc(NC(=O)CCn2c(=O)c3cccn3c3cccnc32)c(OC)c1,nt,1.6,-0.2,13.4,nt,nt
COc1ccc(-c2nc(CN(Cc3cnn(C)c3)C(C)C)c(C)o2)c(OC)c1,2.9%,0.5,-1.5,-31.1*,-7.2%,0.4%
COc1ccccc1C(CCNCc1ccccc1)c1ccc(OC(C)C)cc1 (configuration not stated),-2.3%,28.1,12.2,12.3,-6.5%,1.0%
CC(C)(C#CC(O)(c1ccccc1)c1ccccc1)N1CCCC1,0.8%,7.5,-3.9,-71.5*,0.1%,-5.4%
CN1CCN(C2=Nc3cc(F)ccc3Cc3ccccc32)CC1,6.4%,8.5,-3.1,-84.5*,2.8%,3.6%
CC(C)c1ccc(NS(=O)(=O)c2ccc3nc(-c4ccccc4)[nH]c3c2)cc1,nt,12.7,-0.9,-20.0,nt,nt
Cc1ccc(CSC(Nc2ccc(F)cc2)=C(C#N)C#N)cc1,-1.4%,25.5,-11.7,-35.7*,0.3%,4.2%
CCCCOc1ccccc1NC(=O)Cn1c(-c2cncs2)nc2ccccc21,nt,3.0,-1.6,-2.8,nt,nt
CCc1ccc(NC(=O)NNC(=O)CCc2ccccc2)cc1,-1.6%,1.5,-4.8,-60.6*,1.0%,1.6%
CC(C)N(Cc1nccn1C)C(=O)c1cc(COc2ccc3ncccc3c2)on1,2.9%,7.8,0.8,-6.7,5.3%,2.9%
CCOC(=O)c1ccc(-n2c(CCC(=O)O)ccc2-c2ccccc2)cc1O,nt,-1.3,-2.8,3.5,nt,nt
Cc1cc(C(=O)NCc2cccnc2)n(-c2ccccc2)n1,-0.6%,1.8,-4.8,5.6,10.3%,2.1%
Cc1ccc(-n2c(=O)c3oc4ccccc4c3n(Cc3cccc(F)c3)c2=O)cc1C,nt,1.8,-5.6,-1.6,nt,nt
CCOCCc1nn2c(=O)cc(COC(=O)c3ccccc3OC)nc2s1,nt,0.4,-8.7,-31.5*,nt,nt
COCCCn1c(=N)c(C(=O)NC2CCCC2)cc2c(=O)n3cc(C)ccc3nc21,nt,85.6*,0.5,4.9,nt,nt
O=C(NN=C1C2CC3CC1CC(Cl)(C3)C2)c1ccccn1,0.2%,-1.4,-5.8,-4.3,-1.5%,2.8%
CCCC(=O)NC(=S)Nc1ccc(C(C)=O)cc1,-2.7%,2.2,4.6,22.2,-3.8%,0.9%
Cc1cc(C)c2nc3sc(C(=O)N4CCOCC4)c(N)c3cc2c1,4.4%,38.5*,4.8,-0.5,-8.7%,7.5%
O=[N+]([O-])c1ccccc1N/N=C/c1c[nH]c2ccccc12,0.2%,5.6,-4.7,-70.8*,-8.8%,2.9%
CCNC(=S)Nc1cccc(NC(=O)c2ccccc2O)c1,1.8%,0.9,-3.2,-35.8*,8.1%,0.9%
O=S(=O)(Nc1cccc(-c2ccc(N3CCCCC3)nn2)c1)c1ccc(Cl)s1,nt,1.1,0.8,-15.5,nt,nt
CCCOc1ccc(NC(=O)CC2C(=O)N(c3cccc(C)c3)C(=O)N2CCc2ccncc2)cc1 (configuration not stated),nt,0.5,-2.6,0.5,nt,nt
Cc1ccc2c(c1)N(C(=O)CCC(=O)NCCCN1CCC(Cc3ccccc3)CC1)CCO2,nt,22.6,-10.8,-40.4*,-9.7%,-0.7%
SMILES,GALK inh,D1 ag,D1 potentiator,D1 antagonist,Eya2 inh,USP2a block
COc1ccc(-c2cc(C(F)(F)F)nc(SCC(=O)N(C)Cc3ccccc3)n2)cc1,nt,8.7,-5.2,-6.7,nt,nt
COc1ccc(CC(=O)NCc2nc3cccnc3n2Cc2ccc(F)cc2)cc1OC,nt,0.0,-2.0,8.6,nt,nt
Cc1nn(C)c(Cl)c1NC(=O)OCc1ccc(Cl)cc1Cl,-3.3%,25.1,-9.2,-37.2*,3.4%,1.4%
COc1ccc(CN(C)C(=O)c2cccc(S(=O)(=O)N3CCN(c4ccccc4)CC3)c2)c(OC)c1OC,nt,0.1,-9.1,-33.4*,-12.3%,-4.3%
O=C(O)c1ccc2nc(-c3cc4cccc(O)c4oc3=O)[nH]c2c1,nt,1.8,-3.4,21.2,9.3%,-1.5%
CCC1CCCCN1S(=O)(=O)c1ccc(NC(=O)c2cc(=O)c3c(C)cc(C)cc3o2)cc1 (configuration not stated),nt,0.2,-0.4,6.1,nt,nt
Cc1ccn2c(CN(C)CCn3nc(C)cc3C)c(C(=O)N3CCCCCC3)nc2c1,-1.7%,-1.2,2.1,-35.9*,-1.4%,0.4%
O=C(CSC1CC(=O)N(CCc2ccccc2)C1=O)Nc1cccc(Cl)c1 (configuration not stated),-0.3%,32.9*,-0.3,-3.8,-1.0%,0.0%
Cc1ccc(-n2ncc(C(=O)NCCN3CCC(Cc4ccccc4)CC3)c2C2CCN(C(=O)OC(C)(C)C)CC2)cc1,nt,56.2*,0.7,-9.6,nt,nt
Cc1cc(C)nc(SCCCNCc2ccc(Br)cc2)n1,3.0%,35.6*,-4.0,-28.2,-0.4%,1.0%
COc1ccc(NC(=O)CSc2nc(-c3ccco3)cc(C(F)(F)F)n2)cc1,nt,7.2,-4.3,8.4,nt,nt
O=C(NCCCn1ccnc1)C(=O)NCC1OCCN1S(=O)(=O)c1ccc(Cl)cc1 (configuration not stated),nt,-1.2,-1.2,-10.8,2.2%,-0.6%
Cc1cc2c(s1)c1cnn(Cc3ccc(F)c(F)c3)c(=O)c1n2C,nt,-0.6,4.3,1.3,nt,nt
Clc1ccc(Cc2nc(-c3ccncc3)no2)cc1,2.9%,11.0,1.1,-36.5*,6.6%,2.2%
CCN(CC(=O)Nc1ccccc1C(F)(F)F)C(=O)CCS(=O)(=O)c1ccc(Cl)cc1,nt,9.1,-1.4,-30.3*,-7.9%,0.5%
O=C(NCCCN1CCCCC1)c1cc(Sc2ccc(Cl)cc2)nc2ccccc12,nt,17.5,-2.1,-17.9,nt,nt
O=C(NCCCn1ccnc1)C(=O)NCC1OCCCN1S(=O)(=O)c1ccc(Cl)cc1 (configuration not stated),0.5%,0.4,-5.1,-51.0*,3.5%,0.7%
Cc1nnc(SCC(=O)Nc2sc3c(c2C(N)=O)CCC(C)C3)[nH]c1=O (configuration not stated),nt,1.1,-7.3,-47.1*,5.5%,2.0%
O=C(O)CCc1ccc(-c2ccc(Cl)cc2)n1CC(=O)Nc1ccccc1,-2.6%,5.3,-1.1,-5.0,6.8%,1.5%
O=C(CSc1cccc[n+]1[O-])NCC1CCCCC1,-2.1%,0.2,1.4,-69.3*,6.4%,0.6%
COc1ccc(NC(=O)COc2ccc(Br)cc2)c(OC)c1,-5.3%,7.0,-6.8,-4.3,5.9%,-1.5%
O=c1c2cnn(-c3ccccc3)c2ncn1Cc1ccccn1,-0.7%,2.9,7.5,-40.8*,9.0%,0.3%

# From PubChem
